Data taken from the supplement of paper PMC11417369.
± gives the standard deviation of the averaged measurements. The full ranking holds about 25,000 sequences; the median of “ln(normalized median fluorescence intensity)” is about 8.6, and the highest 2% start at about 10. This excerpt belongs to a sample that is enriched for the highest values.

test system: PfAP2-EXP AP2 domain (GST-tagged); assay: gcPBM binding intensity (ln(normalized median fluorescence intensity)); higher = stronger DNA binding
In short: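 Binding intensity values are the highest Masliner-normalised natural-log median intensity among replicate spots of either probe orientation. The binding step lasted 1 h in 1× PBS with 1% milk, 0.2 mg/ml BSA, 0.5% salmon testes DNA and 0.03% Triton X-100, using GST-tagged P. falciparum DNA-binding domains expressed in E. coli on an Agilent 4 × 180k array of primer-extended double-stranded 36-bp intergenic genomic probes plus negative controls. Alexa488 anti-GST antibody and a 488 nm scan detected bound protein.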

| Sequence | gcPBM binding intensity (ln) |
| --- | --- |
| ATAAAAAAAAGACACACACACATATATATATATATA [CACACA_site3073] | 10 ± 0.33 |
| TTTAAAAATTTGATCAAACACACGTTGCATAAATTA [CACACA_site3945] | 8.87 ± 0.47 |
| AATAAATTATATATCACACATATATATTTATATTTA [CACACA_site5964] | 8.13 ± 0.23 |
| CCCCCCCACGGACACACACACATACATACCACATAT [CACACA_site5303] | 10.3 ± 0.19 |
| GAAAAAAAAAAAAATACACACAAATTGGTATATAAT [CACACA_site4369] | 8.41 ± 0.39 |
| CCATTCAAATTTCGCACACACATACAAAAAAAAAAA [CACACA_site3093] | 8.59 ± 0.42 |
| TATATAGTTTATATTTGTACATATAGACATTTATAA [XGTACX_site6414] | 8.23 ± 0.3 |
| AAATTAATATTATGTGCATGCACAAAGAGGAACGAC [TGCATGCA_site754] | 10.7 ± 0.18 |
| TAAAAAATTTTATATTCACACACATATATATATATA [CACACA_site8109] | 10.1 ± 0.31 |
| GCATCCCTTTTTATGTGTACATACAAAGGCAATTAC [XGTACX_site6977] | 8.86 ± 0.33 |
| AGACGAAAATAATAAAGTACTAAAAAAAAAAAAAAA [XGTACX_site927] | 8.14 ± 0.51 |
| GGATTTATTATATATACACACATACAGATATATATA [CACACA_site5222] | 8.48 ± 0.3 |
| ATATATATATATATATGTACTTAAAAAATATATACA [XGTACX_site8952] | 10.2 ± 0.53 |
| CTTAAATCTACTATTTGTACATATTTTATTATTAAA [XGTACX_site6151] | 8.58 ± 0.37 |
| ATTTTTTTTCTTTTTTTTTTACATTTTTTTCTTTTT [CACACA_negctrl_site1289] | 8.51 ± 0.45 |
| TATATATATATATGATGTACACATTTTATTATTTGT [XGTACX_site1147] | 9.94 ± 0.31 |
| CTTAAAAAAAAAAAATGTACACATAAAAAAAATACA [XGTACX_site6700] | 8.52 ± 0.35 |
| TAAAGAAATAAATACATACACACATATATATATATA [CACACA_site3363] | 10.2 ± 0.5 |
| CATACAGACGAACACACACACATATAAATATAAATA [CACACA_site6443] | 8.74 ± 0.55 |

| Sequence | gcPBM binding intensity (ln) |
| --- | --- |
| TATAAAATTTAAATTATACACACTTAAGTAACATCA [CACACA_site531] | 8.74 ± 0.35 |
| AATAAATATATATACACACCCATATATATATATATA [CACACA_site2595] | 10.1 ± 0.42 |
| TTTTTTTTTTTTTTTTTTTATGTATACATATTTATA [TGCATGCA_negctrl_site234] | 8.28 ± 0.43 |
| TATATACATGCATATACACACATATATTTATTTATA [CACACA_site6327] | 8.7 ± 0.33 |
| TTTTTTTTTTGATGTTGTACATATATATTATATAAT [XGTACX_site2765] | 8.55 ± 0.4 |
| AATAAATAAATATATTGTACATATATATATATATAT [XGTACX_site8627] | 10.2 ± 0.4 |
| TAAACATAATAATATACACACATATATTGATATATA [CACACA_site2144] | 8.18 ± 0.43 |
| CTATTATAATATTTTACACACCATGTAAGATATATA [CACACA_site7492] | 8.46 ± 0.35 |
| TATTTTACTTTAAAAATGGAAAAAAAAAAGAATATT [CACACA_negctrl_site1360] | 8.38 ± 0.47 |
| AAAAAAAAAATATACACACACACATACACATAAATA [CACACA_site3808] | 8.79 ± 0.53 |
| TACACAAATATATATATATATATATATATATATATA [XGTACX_negctrl_site305] | 10.2 ± 0.14 |
| ATAACACAAAATTGTTGTACACGTGTTAATAAGTGA [XGTACX_site4452] | 9.12 ± 0.33 |
| ATATATTTACTTAATACACACAAAAAAAAAAAAAAA [CACACA_site3657] | 8.21 ± 0.52 |
| ATTTAAAAAAAAAAAAAAAAAAAAAAAAAAAGAAAA [CACACA_negctrl_site722] | 8.01 ± 0.43 |
| AAATAGAGAAATACAAGTACATATCAAACCAATCTA [XGTACX_site2756] | 8.52 ± 0.42 |
| TTGTATAAAATATGTAGTACAATAATATAACATTTT [XGTACX_site8607] | 8.55 ± 0.2 |
| TATTATATATTAAATGCATGTAAAAATAATATTAAA [TGCATGCA_site643] | 9.24 ± 0.44 |
| AAATATAAAAAAAATATATAATTTTTACATCGAATT [CACACA_negctrl_site544] | 8.24 ± 0.38 |
| TGTGTATATTATATGTGTACATATCAATGTTTATAT [XGTACX_site1885] | 8.61 ± 0.26 |

| Sequence | gcPBM binding intensity (ln) |
| --- | --- |
| TACATATATATATACACACATACATATATATACGCA [CACACA_site792] | 8.45 ± 0.34 |
| TTAAAAAAAAAAAAAAGTACATAAGTATATATAATA [XGTACX_site4295] | 8.43 ± 0.45 |
| TAAATTTAGAAACACACACACATATATATATATATA [CACACA_site847] | 10.3 ± 0.4 |
| CATATAAAAGGACACACACACACATATATATATATA [CACACA_site4674] | 10 ± 0.43 |
| GTGTAAAAATTAAAGTGTACACATATATATATATAT [XGTACX_site2251] | 10.2 ± 0.31 |
| TTATTTTCCCTTTGTGCATGCAGTTTACTTTTTGTG [TGCATGCA_site993] | 10.4 ± 0.64 |
| CCATAAAAAGGATACACACACACACGCACATATATA [CACACA_site6550] | 8.73 ± 0.5 |
| TGTACAAATATGTACACACACACATATATATATATA [CACACA_site584] | 9.95 ± 0.31 |
| CTTTTTTTTTTATGCACACACAATTATACATTCCTT [CACACA_site3877] | 9.08 ± 0.37 |
| TATAATAATAATTATACATGCATGAATATTTATATG [TGCATGCA_site811] | 8.86 ± 0.16 |
| ACAAAAGGGGAATACACACACATATATATATATATA [CACACA_site2215] | 10.2 ± 0.52 |
| TGCAAATTTAACAAAAAAAAAAAAAAAAAAAAAAAA [GTGCAC_negctrl_site64] | 7.88 ± 0.45 |
| TAAATATATATAACATGTACATAAAATATATATATA [XGTACX_site4431] | 9.53 ± 0.13 |
| TATTTAAAACTATACACATGCATTATATAAAGATAT [TGCATGCA_site702] | 8.79 ± 0.4 |
| TATATATCTATATATTGTACATATGTTTGTATGTGT [XGTACX_site7420] | 8.54 ± 0.29 |
| TATAAAAAAAAATGTGGTACATATTTCCATTTTCCA [XGTACX_site4571] | 8.11 ± 0.23 |
| TATATATATAAAATATGTACATAAAATTATTTATTT [XGTACX_site7666] | 8.61 ± 0.26 |
| AAAACAAACAGACACACACACATATATATATATATA [CACACA_site3655] | 10.3 ± 0.21 |
